The panel holds about 83,000 compounds, 20% with a hit somewhere; the sample as a whole holds those more often.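 Interpretation: 100, growth as untreated; towards 0, rising growth inhibition; 0, no net growth; 0 to -100, cell death. Compounds scoring below 10 were considered active.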 A number with no mark means an inactive call. Calls of active or inactive are those of the source.

Common to all, as to experiment: NCI-60 one-dose screen, 48 h (100 = growth as untreated, 0 = no growth, -100 = all killed)
Settings in all cases: 10 µM unless noted

Assay [1] concerns NCI-H23 lung.
The test system of assay [2] is NCI-H226 lung.
The subject of assay [3] is NCI-H322M lung.
In assay [4] the test system is HOP-62 NSCLC.
The test system of assay [5] is NCI-H460 lung.
The subject of assay [6] is HOP-92 NSCLC.
Assay [7] relates to NCI-H522 lung.
Assay [8] relates to A549/ATCC NSCLC.
In assay [9] the test system is 786-0 renal.
Assay [10] relates to COLO 205 colon.
The subject of assay [11] is DU-145 prostate.
Assay [12] concerns K-562 leukemia.
The subject of assay [13] is MALME-3M melanoma.
Assay [14] relates to MDA-MB-231 breast.
Assay [15] concerns RXF 393 renal.
The subject of assay [16] is SF-268 CNS.
Assay [17] deals with SF-295 CNS.
In assay [18] the test system is SF-539 CNS.
For assay [19], the system named is UACC-257 melanoma.
Assay [20] relates to M14 melanoma.

For the compound `CC1=CCC[C@@H]2C1(C)CC[C@H](C)[C@@]2(C)CC1=CC(=O)C(SC(C)(C)C)=CC1=O` (stereo not given in full), the growth in assay [1] was 81.2%; in [2], 84.7%; in [3], 87.6%; in assay [4], 97.8%; in assay [5], 83.5%; in assay [6], 75.2%. Moreover, the growth in assay [7] was 62.9%; in assay [8], 73.3%; in assay [9] it was 82.4%; in [10], 100%; in [11], 77.6%; in [12] it was 57.8%. The growth in assay [13] was 82.3%; in [14], 78.3%; in assay [15], 74.5%; in [16] it was 85.3%; in assay [17] it was 85.1%; in assay [18] it was 89.9%. In addition, the growth was 90.3% in [19] and 88.9% in [20].
Regarding `CC(C)c1ccc(NC(=O)Nc2ccc(NC(=O)c3ccccc3N)cc2)cc1`, the growth in [1] was 59.5%; in [2] it was 74.3%; in assay [3], 55%; in assay [4], 22.6%; in assay [5], 22.7%; in assay [6], 74.2%. Also, the growth in assay [7] was 26.8%; in assay [8] it was 50%; in [9], 8.19% (active); in [10] it was 61.8%; in assay [11] it was 79.2%; in assay [12] it was 18.2%. Moreover, the growth in assay [13] is 72.9%; in assay [14] it was 50.1%; in assay [15] it was -25.1% (active); in assay [16] it was 51.8%; in assay [17], -27.3% (active); in assay [18], 30.1%. For the same compound, the results for the growth in [19] and in assay [20] were 58.6% and 34%, respectively.
As to `CCN(CC)CCNC(=O)c1ccc(-c2nc3ccc4[nH]ncc4c3c3c2CCCC3)cc1`, the growth in [1] is 65.3%; in assay [2] it was 64.7%; in [3], 55.8%; in assay [4], 57.3%; in [5] it was 60.5%; in assay [6], 73%. The growth is 50.6% in assay [7]; 56.1% in [8]; 50.6% in [9]; 63.6% in [10]; 53.5% in assay [11]; 30% in assay [12]. The growth was 79.1% in assay [13]; 59.6% in assay [14]; 36.4% in [15]; 58.6% in [16]; 80.2% in assay [17]; 61.2% in assay [18]. The values for the growth in [19] and in [20] were 96.7% and 52.9%, respectively.
In the case of `CC(=O)Nc1c(Cl)cc(Cl)c2c1Cc1cc([N+](=O)[O-])ccc1-2`, the growth in assay [1] is 94.6%; in [2], 113%; in assay [3], 99%; in [4] it was 90.5%; in assay [5] it was 86.6%; in [6], 100%. Further, the growth in [7] is 91.9%; in assay [8], 82.4%; in [9], 75.7%; in assay [10] it was 93.4%; in [11] it was 104%; in assay [12], 90.2%. The growth in assay [13] is 107%; in [14] it was 83.6%; in assay [15] it was 85.3%; in assay [16], 95.5%; in assay [17], 113%; in assay [18], 61.1%. Also, the growth in assay [19] was 107%; in assay [20], 100%.
In the case of `CCOC(=O)c1c(C)nc2ccccc2c1/C=C/c1ccc(OC)cc1`, the growth was 46.3% in assay [1]; 61.8% in assay [2]; 95.8% in assay [3]; 71.8% in assay [4]; 78.1% in assay [5]; 44.5% in assay [6]. Further, the growth was 53.5% in assay [7]; 57.6% in assay [8]; 77.8% in [9]; 83.6% in assay [10]; 93.1% in assay [11]; 42% in assay [12]. The growth in assay [13] is 87%; in [14], 74.6%; in assay [15] it was 91.3%; in [16], 78%; in assay [17] it was 58.8%; in [18], 85.3%. For the same compound, the growth in [19] was 74%; in [20] it was 70.5%.
Turning to `O=C1/C(=C/c2cccc([N+](=O)[O-])c2)COc2ccc(O)cc21`, the growth is 89.3% in assay [1]; 111% in assay [2]; 89.8% in assay [3]; 88.2% in assay [4]; 92.4% in [5]; 110% in assay [6]. In addition, the growth was 8.12% (active) in assay [7]; 89.2% in assay [8]; 14.7% in assay [9]; 64.6% in assay [10]; 81.8% in assay [11]; 13.4% in assay [12]. In addition, the growth is 76.6% in assay [13]; 47.9% in [14]; 107% in assay [15]; 85.9% in assay [16]; 95.5% in assay [17]; 70.6% in assay [18]. Further, the growth was 97% in [19] and 55% in assay [20].
`Cc1c2cnccc2c(C)c2c1c1cc(C3OCCCO3)ccc1n2C`: the growth is -31.9% (active) in assay [1]; -4.43% (active) in [2]; -2.25% (active) in assay [3]; -13% (active) in [4]; 0.184% (active) in assay [5]; -10.5% (active) in assay [6]. Further, the growth in assay [7] is -41.6% (active); in assay [8], 2.33% (active); in assay [9] it was 11.8%; in assay [10] it was -17.6% (active); in [11], 3.92% (active); in [12] it was 3.75% (active). Besides, the growth in assay [13] is -62.9% (active); in assay [14], -26.1% (active); in assay [15], -78.9% (active); in assay [16], 1.29% (active); in assay [17] it was 0.404% (active); in assay [18], -55.1% (active). For the same compound, the growth in assay [19] was -25.8% (active); in [20], -79.8% (active).

Source of the values: PubChem BioAssay (NCI).
